# Assay results: PubChem BioAssay (NCI)
# About 83,000 compounds went through this panel and 20% of them were active in at least one assay; those are over-represented in the sample as a whole.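 Results are percent growth after 48 hours of single-concentration exposure. 100 means growth as in untreated cells, lower positive values show inhibition; negative values down to -100 show cell death.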 Values without a mark were called inactive. Calls of active or inactive are those of the source. The calls were made as follows: active = growth percent below 10; inactive = the rest.
# How the values were obtained:
# Assay in all cases: NCI-60 one-dose screen, 48 h (100 = growth as untreated, 0 = no growth, -100 = all killed)
# Conditions in all cases: 10 µM unless noted
# NCI-H23 lung = system: NCI-H23 lung
# NCI-H226 lung = system: NCI-H226 lung
# NCI-H322M lung = system: NCI-H322M lung
# HOP-62 NSCLC = system: HOP-62 NSCLC
# NCI-H522 lung = system: NCI-H522 lung
# A549/ATCC NSCLC = system: A549/ATCC NSCLC
# 786-0 renal = system: 786-0 renal
# COLO 205 colon = system: COLO 205 colon
# DU-145 prostate = system: DU-145 prostate
# MALME-3M melanoma = system: MALME-3M melanoma
# MDA-MB-231 breast = system: MDA-MB-231 breast
# RXF 393 renal = system: RXF 393 renal
# SF-268 CNS = system: SF-268 CNS
# SF-295 CNS = system: SF-295 CNS
# SF-539 CNS = system: SF-539 CNS
# UACC-257 melanoma = system: UACC-257 melanoma
# M14 melanoma = system: M14 melanoma
# K-562 leukemia = system: K-562 leukemia
# NCI-H460 lung = system: NCI-H460 lung
Compound,growth (NCI-H23 lung),growth (NCI-H226 lung),growth (NCI-H322M lung),growth (HOP-62 NSCLC),growth (NCI-H522 lung),growth (A549/ATCC NSCLC),growth (786-0 renal),growth (COLO 205 colon),growth (DU-145 prostate),growth (MALME-3M melanoma),growth (MDA-MB-231 breast),growth (RXF 393 renal),growth (SF-268 CNS),growth (SF-295 CNS),growth (SF-539 CNS),growth (UACC-257 melanoma),growth (M14 melanoma),growth (K-562 leukemia),growth (NCI-H460 lung)
COc1cc(C2CC(=O)Nc3c2cnn3C)cc(OC)c1OC (stereo not drawn),108%,104%,100%,98.2%,101%,107%,103%,110%,108%,97.7%,118%,124%,112%,105%,103%,101%,103%,–,–
CCCCc1nc(Cl)c(C2CC(c3ccc(S(N)(=O)=O)cc3)=NN2c2cc(Cl)cc(Cl)c2)[nH]1 (stereo not drawn),51.9%,39%,77.7%,61.8%,22.7%,36.5%,53.6%,32.2%,70.8%,65.3%,35.2%,48.4%,49.4%,50.3%,91.4%,55.4%,18.7%,16%,–
CCCCCCCCCCCCNC(=O)N[C@H](C(=O)N[C@H]1/C=C/CCNC(=O)/C=C/[C@H](C)NC1=O)C(C)C,-42.8% (active),-87% (active),3.54% (active),-65.1% (active),-21.7% (active),10.5%,-37.7% (active),-51.3% (active),6.45% (active),-1.82% (active),-44.7% (active),-98.8% (active),-44.9% (active),-37.4% (active),-49.4% (active),49.9%,-82% (active),–,2.24% (active)
CCCCCCCC/C=C/CCCCCCCC1=NC(C)(C)CN1C(C)C,-2.44% (active),61.4%,76.8%,-79.6% (active),-57.6% (active),15.7%,–,-67.3% (active),21.9%,-19.5% (active),-9.32% (active),-68.1% (active),4.16% (active),6.07% (active),8.28% (active),11.1%,-75.3% (active),-54.5% (active),-45.9% (active)
C=CCOc1ccc2c(C)cc(=O)oc2c1,102%,109%,126%,112%,93.3%,89.6%,109%,138%,109%,132%,128%,134%,109%,99.8%,103%,105%,122%,99.4%,–
O=C(CC(=O)c1cccc(Cl)c1)c1cccc(Cl)c1,28.4%,41.5%,47.9%,22.1%,38.5%,57.7%,43%,46.9%,42.6%,64.5%,45.2%,61.9%,51.4%,26.8%,41.4%,52.7%,37.3%,20.8%,–
COc1cc(C2CC(c3ccc(C)cc3)=NN2C=O)ccc1Oc1nc2c(c(=O)n(C)c(=O)n2C)n1C (stereo not drawn),85.3%,84%,60.8%,115%,98.3%,52%,110%,110%,64.5%,87.8%,84.8%,98.6%,58.1%,69.8%,116%,-31.3% (active),77.5%,88.3%,–
CCOC(=O)Nc1ccc2nc(N3CCCCCC3)sc2c1,47.9%,54.3%,46.2%,33.2%,-12.7% (active),32%,40.2%,-7.85% (active),22.4%,38.9%,–,14.4%,49%,23.5%,-1.3% (active),64.3%,19.5%,–,17.1%
CN1C(=O)N(C)C2C1NN=c1s/c(=C\c3ccc(C(F)(F)F)cc3)c(=O)n12 (stereo not drawn),39.5%,43.2%,32.4%,31.9%,2.74% (active),31.9%,25.5%,-0.525% (active),9.33% (active),56%,60.4%,-3.65% (active),45.1%,10.4%,3.31% (active),44.6%,16%,10.6%,–
O=C(O/C(=C/c1ccccc1)C(F)(F)F)c1ccccc1,109%,102%,125%,105%,105%,101%,107%,99.3%,102%,118%,95%,108%,96%,114%,103%,101%,107%,101%,–
COc1ccc(CC2c3cc(OC)c(OC)cc3CC[N+]2(C)CCC(=O)OCCCCCOC(=O)CC[N+]2(C)CCc3cc(OC)c(OC)cc3C2Cc2ccc(OC)c(OC)c2)cc1OC (stereo not drawn),93.4%,76.3%,90.9%,100%,86.1%,101%,103%,112%,99.8%,99.6%,92.2%,91.5%,87.6%,93.5%,100%,100%,88.5%,111%,–
O=C(Nc1ccc([N+](=O)[O-])cc1)c1cc2ccccc2cc1O,-35.7% (active),1.68% (active),3.46% (active),13%,-31.5% (active),-6.53% (active),-24.2% (active),67.8%,103%,-21.5% (active),-35.5% (active),-10.4% (active),92.5%,-20.6% (active),2.51% (active),-33.3% (active),-11.4% (active),0.836% (active),–
O=C(Nc1ccc(Cl)cc1)c1cc(-c2ccc(Cl)cc2)c2sc(=O)[nH]c2n1,2.31% (active),0.841% (active),6.21% (active),-19% (active),-26.3% (active),1.59% (active),6.31% (active),-52.1% (active),16.5%,-13.8% (active),-30.9% (active),-3.38% (active),14.1%,-12.5% (active),7.84% (active),-24.9% (active),8.92% (active),-12.8% (active),–
COc1ccc2nc3cc(Cl)ccc3c(NC(=O)CSc3ccc(Cl)cc3)c2c1,-90% (active),-44.4% (active),-90.1% (active),-99.5% (active),-96.5% (active),-69.4% (active),-98.2% (active),-20.1% (active),-98.3% (active),-77.1% (active),-69.3% (active),-99.1% (active),-88.9% (active),-86.2% (active),-91.9% (active),-90% (active),-97.4% (active),-3.86% (active),–
O=C1OCC2=C1C(c1ccccc1)c1cc3c(cc1N2CCO)OCO3 (stereo not drawn),42.5%,49%,85.8%,40.3%,-23.7% (active),58.7%,32.1%,-8.27% (active),69.4%,50%,52.2%,24.8%,49%,-12.8% (active),-0.802% (active),58.3%,3.99% (active),–,–
Fc1ccc(-c2nc(-c3ccc(-c4nc5ccc(F)cc5[nH]4)cc3)no2)cc1,67.7%,54.9%,70.5%,79.6%,91.4%,75.4%,102%,71.6%,39.4%,68.3%,74.3%,79.8%,66.1%,73.4%,69.2%,87.8%,62.3%,63%,–
O=C1Nc2ccc(Br)cc2/C1=N/c1nc(-c2ccccc2)cs1,92.4%,75.7%,88%,53.8%,71.4%,80.3%,85.2%,94.7%,89.3%,101%,77%,91.7%,79.5%,102%,98.6%,78.2%,87.5%,82.4%,–
